# Records with an inconclusive call do not appear. Active and inactive are the calls of the source. Unless noted, the limit is not given here; nearly all actives have AC50 up to about 26 µM.
# Columns and labels:
# [1] = growth inhibition of DIPG glioma cells, dose response, cell-based, SU-DIPG-XVII, MIPE5.0, CellTiter-Glo, qHTS (AID 1347060); settings: SU-DIPG-XVII viability, CellTiter-Glo ATP luminescence;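 as to AC50: cells exposed to compound for 48 hours before viability readout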
# [2] = growth inhibition of DIPG glioma cells, dose response, cell-based, SU-DIPG-XIII, MIPE4.0, CellTiter-Glo, qHTS (AID 1347061; cut-off not given, nearly all actives have AC50 up to about 37 µM;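 also: cells exposed to compound for 48 hours before readout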); settings: SU-DIPG-XIII viability, CellTiter-Glo ATP luminescence
# [3] = growth inhibition of DIPG glioma cells, dose response, cell-based, JHH-DIPG-1, MIPE4.0, CellTiter-Glo, qHTS (AID 1347062; cut-off not given, nearly all actives have AC50 up to about 27 µM;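 as to AC50: cells exposed to compound for two days before readout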); settings: JHH-DIPG-1 viability, CellTiter-Glo ATP luminescence
# [4] = growth inhibition of DIPG glioma cells, dose response, cell-based, SU-DIPG-IV, MIPE4.0, CellTiter-Glo, qHTS (AID 1347063; cut-off not given, nearly all actives have AC50 up to about 30 µM;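 also: compound exposure lasted 48 hours before the viability readout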); settings: SU-DIPG-IV viability, CellTiter-Glo ATP luminescence
# [5] = viability loss in pontine glioma line – cell-based, SU-DIPG-XXV, MIPE5.0, CellTiter-Glo, qHTS, dose response (AID 1347065); settings: CellTiter-Glo ATP luminescence;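 also: cells exposed to compound for 48 hours before ATP readout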
# [6] = SU-DIPG-VI glioma cell viability, MIPE4.0 library, CellTiter-Glo luminescence, qHTS (AID 1347066; cut-off not given, nearly all actives have AC50 up to about 30 µM;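 also: cells exposed to compound for 48 hours before readout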); settings: CellTiter-Glo ATP luminescence
# [7] = JHH-DIPG-1 glioma cell viability, MIPE5.0 library, CellTiter-Glo luminescence, qHTS (AID 1347067); settings: JHH-DIPG-1 glioma viability, CellTiter-Glo ATP luminescence;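 also: cells exposed to compound for 48 hours before readout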
# [8] = SU-DIPG-XXV glioma cell viability, MIPE5.0 library, qHTS (AID 1347068; cut-off not given, nearly all actives have IC50 up to about 30 µM;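 as to IC50: cells exposed to compound for 48 hours before viability readout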)
# [9] = modifiers of HSF1 nuclear foci, imaging, Selleck Cancer Library (AID 1347162; in the data active = plate-normalised HSF1 focus index below about 0.46); settings: human cells, at 10 µM; SSMD: measured here: HSF1 foci SSMD mean; cell count: measured here: cell number; plate-normalised HSF1 focus index: stronger effect = lower value
# [10] = LFS_MB_P medulloblastoma growth inhibition, cell-based, chromothripsis tumors, cisplatin or BGB combos (AID 1671449; in the data active = inhibition above about 80%;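 also: cells exposed for 96 hours; 0% = vehicle DMSO and 100% = killing by high DMSO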); settings: LFS_MB_P medulloblastoma cells
# [11] = HDN33 neuroblastoma growth inhibition, cell-based, chromothripsis tumors, cisplatin or BGB combos (AID 1671450; in the data active = inhibition above about 80%;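 also: cells exposed to compound for four days; 0% = vehicle DMSO and 100% = cell killing by high DMSO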); settings: HDN33 neuroblastoma cells, stronger effect = higher value
# [12] = ICB984 medulloblastoma cell growth inhibition, synergistic combos for chromothripsis tumors, cisplatin or BGB combos (AID 1671451; call rule not given here;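 also: cells exposed for 96 hours before readout; 0% = vehicle DMSO and 100% = killing by high DMSO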); settings: ICB984 medulloblastoma cells, drug combinations, stronger effect = higher value
# [13] = HTB85 osteosarcoma cell growth inhibition, synergistic combos for chromothripsis tumors, BGB or cisplatin IC20 combos (AID 1671453; in the data active = inhibition above about 80%;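 also: cells exposed for 96 hours before readout; 0% = vehicle DMSO and 100% = high DMSO killing control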); settings: HTB85 osteosarcoma cells, drug combinations, stronger effect = higher value
# [14] = MDA-MB-436 breast carcinoma cell growth inhibition, synergistic combos for chromothripsis tumors, BGB or cisplatin combos (AID 1671458; call rule not given here;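 also: cells exposed for 96 hours; 0% = vehicle DMSO and 100% = killing by high DMSO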); settings: MDA-MB-436 breast carcinoma growth inhibition, drug combinations, stronger effect = higher value
# [15] = growth inhibition of BT084 medulloblastoma cells, cell-based, ICGC_MB145, cisplatin and BGB IC40 combos (AID 1671461; in the data active = inhibition above about 80%;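 also: cells exposed to drugs for 96 hours; 0% = vehicle DMSO and 100% = high DMSO full killing control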); settings: drug combinations, stronger effect = higher value
# [16] = growth inhibition of RCMB18 medulloblastoma cells, cell-based, cisplatin and BGB IC40 combos (AID 1671462; in the data active = inhibition above about 80%;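 also: cells exposed to compound for four days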); settings: stronger effect = higher value
smiles,measurement,setting,value
CCN1CCN(CC(=O)Nc2ccc(-c3cccc4c(=O)cc(N5CCOCC5)oc34)c3sc4ccccc4c23)CC1,AC50,[1],9100 nM (active)
same,AC50,[2],18700 nM (active)
same,AC50,[3],16600 nM (active)
same,AC50,[4],11800 nM (active)
same,AC50,[5],6450 nM (active)
same,AC50,[6],5900 nM (active)
same,AC50,[7],12900 nM (active)
O=C(CN1C(=O)C2(CCCC2)NC[C@H]1c1cc(F)cc(F)c1)Nc1ccc2c(c1)C[C@@]1(C2)C(=O)Nc2ncccc21,outcome,[1],inactive
same,outcome,[2],inactive
same,outcome,[3],inactive
same,outcome,[4],inactive
same,outcome,[5],inactive
same,outcome,[6],inactive
same,outcome,[7],inactive
same,outcome,[8],inactive
Cc1ccc([N+](=O)[O-])cc1S(=O)(=O)N(C)/N=C/c1cnc2ccc(Br)cn12,AC50,[1],132 nM (active)
same,AC50,[2],20.9 nM (active)
same,AC50,[3],33.2 nM (active)
same,AC50,[4],23.5 nM (active)
same,AC50,[5],118 nM (active)
same,AC50,[6],132 nM (active)
same,AC50,[7],166 nM (active)
same,IC50,[8],235 nM (active)
same,SSMD,[9],7.37
same,cell count,[9],7410
same,plate-normalised HSF1 focus index,[9],1.46 (inactive)
same,inhibition,"[10]; at 0.5 µM, stronger effect = higher value",-21.6% (inactive)
same,inhibition,"[10]; measured here: combination with BGB IC20, at 0.005 µM",-7.86%
same,inhibition,"[10]; measured here: combination with BGB IC40, at 0.005 µM",-33.9%
same,inhibition,"[10]; measured here: combination with BGB IC40, at 0.05 µM",-17.7%
same,inhibition,"[10]; measured here: combination with cisplatin, at 0.5 µM, stronger effect = higher value",-8.16%
same,inhibition,"[10]; measured here: combination with cisplatin, at 5 µM, stronger effect = higher value",118%
same,inhibition,"[11]; BGB combo, at 5 µM",98.8%
same,inhibition,[11]; at 0.5 µM,82.5% (active)
same,inhibition,"[11]; cisplatin combo, at 5 µM",99.4%
same,inhibition,"[11]; measured here: with BGB IC20 combination, at 0.5 µM",82.3%
same,inhibition,"[11]; measured here: with cisplatin IC20 combination, at 0.5 µM",89%
same,inhibition,"[11]; single agent, at 5 µM",99.6%
same,inhibition,"[12]; BGB IC20 combo, at 0.005 µM",93.2%
same,inhibition,"[12]; BGB IC40 combo, at 0.005 µM",89.9%
same,inhibition,"[12]; BGB IC40 combo, at 0.05 µM",99.2%
same,inhibition,[12]; at 0.5 µM,-28.7% (inactive)
same,inhibition,"[12]; cisplatin combo, at 0.05 µM",99.2%
same,inhibition,"[12]; cisplatin combo, at 0.5 µM",-32.2%
same,inhibition,"[12]; cisplatin combo, at 5 µM",-58%
same,inhibition,"[12]; measured here: 5 uM single agent, at 5 µM",-16.2%
same,inhibition,[13]; at 0.5 µM,84.8% (active)
same,inhibition,"[13]; measured here: with BGB IC20, at 0.5 µM",92.6%
same,inhibition,"[13]; measured here: with BGB IC20, at 5 µM",100%
same,inhibition,"[13]; measured here: with cisplatin IC20, at 0.5 µM",90.8%
same,inhibition,"[13]; measured here: with cisplatin IC20, at 5 µM",99.6%
same,inhibition,"[13]; single agent, at 5 µM",99.9%
same,inhibition,[14]; at 0.5 µM,77.8% (inactive)
same,inhibition,"[14]; measured here: BGB combination, at 0.5 µM",73.3%
same,inhibition,"[14]; measured here: BGB combination, at 5 µM",54%
same,inhibition,"[14]; measured here: cisplatin combination, at 0.5 µM",77.3%
same,inhibition,"[14]; measured here: cisplatin combination, at 5 µM",74.2%
same,inhibition,[15]; at 0.5 µM,17.8% (inactive)
same,inhibition,"[15]; cisplatin combination, at 0.5 µM",8.05%
same,inhibition,"[15]; cisplatin combination, at 5 µM",-42.9%
same,inhibition,"[15]; measured here: BGB IC40 combination 0.05 uM, at 0.05 µM",16.7%
same,inhibition,"[15]; single agent, at 5 µM",-25%
same,inhibition,[16]; at 0.5 µM,68.3% (inactive)
same,inhibition,"[16]; cisplatin combo, at 5 µM",59.8%
same,inhibition,"[16]; measured here: BGB IC40 combination, at 0.05 µM",-12.7%
same,inhibition,"[16]; measured here: combination with cisplatin, at 0.5 µM",58.3%
same,inhibition,"[16]; single agent, at 5 µM",76.8%

# — PubChem BioAssay
